Assay outcomes as filed in PubChem.
An excerpt weighted towards active compounds, which were near 19% of everything screened.
HT1080 IDH1KD tx = HT-1080 IDH1 knockdown cell toxicity (counter line). HT-1080 IDH1 knockdown viability, ATP luminescence, 48 h. Potency, µM (highest dose often 46.1 µM), without a hit: at the top dose activity, negative = toxicity, most hits filed as cytotoxic. 360,000 compounds, 2% hits. AID 686971;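 note: potency is the fitted concentration of half-maximal effect; 0% = DMSO wells and -100% = cell-free medium wells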
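Viability of IDH1-knockdown HT-1080 fibrosarcoma cells was assessed by CellTiter-Glo after 48 h at 37 °C with titrated compound; concentration-effect curves were classified by fit quality and response size.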
DT40 TDP1 CPT = DT40-hTDP1 cell growth loss with CPT; chicken DT40 Tdp1-/-;hTDP1 cells + 20 nM CPT, ATP luminescence, 48 h; Potency, µM (highest dose often 46.2 µM), for the others: at the highest dose activity change, negative = growth inhibition, hits mostly inhibitors; 420,000 compounds, 12% hits; AID 686979; note: potency is the fitted concentration of half-maximal effect; nearly all actives have a fitted effect of over 55% in size
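Cell growth measured by CellTiter-Glo luminescence after a minimum 48 h, 37 C compound exposure with 20 nM CPT in Tdp1-knockout DT40 cells stably expressing hTDP1, seeded 400/well; qHTS titration format.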
ELG1 DNA repair = blocks ELG1-dependent DNA repair in HEK293T cells | HEK293T ELG1-luciferase reporter, luminescence, 16 h; DNA damage induced by 5-fluorouridine | Potency, µM (doses to about 46.1 µM), for the others: top-dose activity change, negative = inhibition, most hits filed as inhibitors | 330,000 compounds, 2.3% hits; note: potency is the fitted concentration of half-maximal effect; nearly all actives have a fitted effect of over 55% in size
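Cells (2,000 per well) received 5-fluorouridine plus test compound or DMSO and were incubated 16 hr at 37 °C, 5% CO2. Luciferase activity was read by luminescence 30 min after ONE-Glo addition; signal suppression marked inhibition of damage-induced ELG1 function.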
IL1B secr inh = blocks inflammasome-driven IL-1 beta release. 360,000 compounds, 4.7% hits. AID 743279. THP-1 LPS/ATP IL-1B secretion, AlphaLISA, 16 h; active compounds read low. activity change, % at 57.5 µM; in the data active = activity change below about -50%; inconclusive = mostly about -30% to -49%
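Secreted IL-1B measured by AlphaLISA bead assay after 16 h compound exposure of THP-1 cells; compounds (final up to 57.5 uM) added 1 h before LPS (250 ng/mL) and ATP (1.25 mM) stimulation; lower signal means less secretion.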
HT1080NT lethal = kills 2HG-producing HT-1080-NT fibrosarcoma cells; HT-1080-NT fibrosarcoma viability, CellTiter-Glo ATP luminescence, 48 h; Potency, µM (highest dose often 46.1 µM), for inactives: at the highest dose activity, negative = less viability, most hits filed as cytotoxic; 360,000 compounds, 1.6% hits; AID 686970;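 note: NT is the 2HG producing partner of a matched IDH1 knockdown line; potency is the fitted concentration of half-maximal effect; 0% = DMSO-treated cells and -100% = media-only wells without cells; nearly all actives have a fitted effect of over 55% in size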
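HT-1080-NT fibrosarcoma cells (2HG-overproducing), 750 cells/well in RPMI with 5% FBS, dosed after 2 h and incubated 48 h at 37C. CellTiter-Glo luminescence normalized to DMSO and no-cell wells; concentration-response curves fitted and classed.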
DT40 TDP1 no CPT = qHTS for Inhibitors of human tyrosyl-DNA phosphodiesterase 1 (TDP1): qHTS in cells in absence of CPT; DT40 Tdp1-/- hTDP1 cells, no CPT, ATP luminescence, 48 h; Potency, µM (titrated, usually from 46.2 µM), inactives show at the highest dose activity change, negative = growth inhibition, actives largely listed as inhibitors; 420,000 compounds, 15% hits; note: potency is the fitted concentration of half-maximal effect; nearly all actives have a fitted effect of over 55% in size
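Seeded 400 DT40-hTDP1 cells/well (vehicle DMSO, no 20 nM CPT); pinned compounds; ≥48 hr at 37 °C; CellTiter-Glo luminescence as viability measure.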
* marks the source's active call; other numbers are inactive results; ? = inconclusive; nt = not tested or not shown. Unless noted, calls come from the whole dose curve; as a rule, active = well fitted curve in the direction sought with a large enough effect; inconclusive = small, poorly fitted or top-dose-only effect, or another doubt; inactive = no such curve, though single readings can be large; an effect the other way counts as inactive or inconclusive. Unless noted, % is set by controls: 0 for no effect and ±100 for the full control effect.

SMILES | HT1080 IDH1KD tx | DT40 TDP1 CPT | ELG1 DNA repair | IL1B secr inh | HT1080NT lethal | DT40 TDP1 no CPT
CCOc1ccc(N(C)S(=O)(=O)c2ccc(C)c(C(=O)NCCc3ccc(OC)cc3)c2)cc1 | -3.2% | 23.1µM* | ? | 16.3 | -14.9% | ?
CCOC(=O)C1CCN(C(=O)C2CCN(c3nc4ccc(OC)cc4s3)CC2)CC1 | -15.1% | 13µM* | -6.7% | -26.1 | -1.9% | 16.4µM*
Cc1cc(NC(=O)CCc2ccc(S(=O)(=O)N3CCOCC3)cc2)n(-c2ccccc2)n1 | -10.5% | 11.6µM* | ? | 11.9 | 1.0% | 8.2µM*
COc1ccc(C(NC(C)=O)c2ccc3cccnc3c2O)cc1OC (stereo unspecified) | nt | 6.31µM* | nt | nt | nt | 6.31µM*
Fc1ccc(-n2c(-c3ccco3)nc3nc4ccccc4nc32)cc1 | 4.8% | -11.4% | -11.5% | -18.0 | 6.4% | -9.3%
O=C(NC1CC1)c1ccc2nc(-c3ccco3)c(-c3ccco3)nc2c1 | nt | ? | nt | nt | nt | 12.6µM*
CCN(CC)c1ccc(NC(=O)CN2CCN(c3nc(C)cc(C)n3)CC2)cc1 | -20.7% | ? | 0.0% | ? | -26.5% | 16.4µM*
Cc1ccc(S(=O)(=O)NC(=O)Nc2cc(C)no2)cc1 | 0.0% | -3.6% | 7.3% | -16.2 | 0.8% | -10.7%
COCCn1c(SCC(=O)Nc2ccccc2F)nnc1-c1ccoc1C | 5.3% | 4.9% | -2.8% | 1.9 | 10.2% | 19.4%
C[C@@H](NC(=O)[C@@H]1CCCN1C(=O)[C@@H]1CCCN1C(=O)c1ccc(Cl)cc1)c1ccccc1 | 7.5% | ? | nt | 13.3 | 11.7% | ?
Cc1ccc(Cn2cc(S(=O)(=O)c3cccc(C)c3)c(=O)c3cc(F)c(N4CCOCC4)cc32)cc1 | nt | ? | nt | nt | nt | -26.8%
CCC(C)(C)n1nnnc1C(c1cc2cccc(C)c2[nH]c1=O)N1CCCC1 (stereo unspecified) | 1.8% | ? | -26.7% | -16.2 | -6.3% | -15.8%
COC(=O)N(C)C[C@@H]1OCc2cn(nn2)CCCC(=O)N([C@@H](C)CO)C[C@H]1C | 0.6% | 18.9% | nt | 21.8 | 0.1% | 2.4%
COc1ccc(CCNC(=O)c2ccc3c(c2)N(Cc2ccc(F)cc2)C(=O)CS3)cc1OC | nt | 14.6µM* | nt | nt | nt | 16.4µM*
Cc1sc(/C=C2\C(=O)ON=C2c2ccccc2)cc1Br | nt | nt | 23.7% | nt | nt | nt
CCc1cc(-c2nnn(CCC3COCCO3)c2CC)ccc1-c1cn(Cc2ccccc2)nn1 (stereo unspecified) | -28.4% | 16.4µM* | nt | 0.2 | -6.3% | 20.6µM*
CC1=C(C(=O)N(C)C)CC(CC(=O)NCCCCc2ccccc2)C(=O)N1Cc1ccc(C(C)(C)C)cc1 (stereo unspecified) | -25.5% | 16.4µM* | nt | -21.7 | -22.1% | 13µM*
COc1ccc(CCNC(=O)CSCc2ccc([N+](=O)[O-])cc2)cc1OC | -1.2% | 25.9µM* | -8.9% | -13.6 | 0.8% | 25.9µM*
CCCC(=O)NCc1cc(-c2nn(C)c(=O)c3ccccc23)ccc1OC | -0.3% | 6.4% | ? | 29.8 | -1.5% | ?
Cc1ccc(N2CCN(C(=O)c3cc(-c4ccc(F)cc4)[nH]c3C)CC2C)cc1 (stereo unspecified) | 18.4µM* | ? | ? | -59.4* | 23.1µM* | 20.6µM*
CCn1c(=NC(=O)c2ccc(S(=O)(=O)N(C)C)cc2)sc2cccc(OC)c21 | -2.9% | -2.5% | ? | -14.1 | -6.3% | -15.0%
Cc1cc(C)c(C(=O)c2ccc(C(=O)N3CCCCC3)cc2)c(C)c1 | -22.4% | -24.7% | ? | -0.9 | 3.8% | -8.3%
O=C(CN1CCN(S(=O)(=O)c2ccccc2)CC1)Nc1ccc([N+](=O)[O-])cc1 | ? | 18.4µM* | 20.6µM* | 6.0 | ? | 11.6µM*
